Screening results: PubChem BioAssay, several laboratories
E coli Lon inh = inhibitors of E. coli Lon protease | purified E. coli Lon protease, fluorescence polarization | 0.42% of 360,000 active | P0A9M0 | inhibition, % at 7.94 µM; in the data active means inhibition above about 13%, passing the limit was not always enough
BCLXL inh = Bcl-xL (human) inhibition; Q07817; GST-Bcl-xL / FITC-Bim BH3 peptide fluorescence polarization; inhibition, % at 10.9 µM; 0.7% of 320,000 active;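 active means inhibition above the mean of all tested compounds plus 3 SD, cutoff set per campaign, cut at about 30% in these data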;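 further: inhibitors lower millipolarization by displacing the labeled peptide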
Target sequence (Q07817 whole entry, looked up): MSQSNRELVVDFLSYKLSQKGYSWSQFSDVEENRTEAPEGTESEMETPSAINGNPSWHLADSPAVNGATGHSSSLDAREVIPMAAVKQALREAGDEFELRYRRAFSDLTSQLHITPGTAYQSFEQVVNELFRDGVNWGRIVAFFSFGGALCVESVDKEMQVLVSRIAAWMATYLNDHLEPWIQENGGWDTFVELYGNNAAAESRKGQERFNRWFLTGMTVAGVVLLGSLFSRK
MCL1 BIM primary = disrupts human MCL1 binding to BIM-BH3 peptide; Q07820; GST-MCL1 / FITC-Bim-BH3 fluorescence polarization; inhibition, % at 10.9 µM; 0.68% of 320,000 active;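 active means inhibition above the mean inhibition of all tested compounds plus 3 SD, set per campaign, cut at about 40% in these data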;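 further: higher means more loss of mP so more displacement of Bim peptide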
Target sequence (Q07820 whole entry, looked up): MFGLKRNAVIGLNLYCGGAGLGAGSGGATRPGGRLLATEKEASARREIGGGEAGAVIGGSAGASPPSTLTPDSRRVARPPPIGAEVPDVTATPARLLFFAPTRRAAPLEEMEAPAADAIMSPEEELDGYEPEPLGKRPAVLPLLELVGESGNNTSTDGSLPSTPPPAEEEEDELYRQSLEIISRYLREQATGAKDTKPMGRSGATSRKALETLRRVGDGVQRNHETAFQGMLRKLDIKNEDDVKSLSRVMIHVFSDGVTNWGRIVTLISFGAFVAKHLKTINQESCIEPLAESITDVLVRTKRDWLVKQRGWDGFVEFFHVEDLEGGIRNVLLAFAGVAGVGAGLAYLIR
MEX-5 binding = C. elegans MEX-5 TCR-2 RNA binding activity | AID 1832 | activity score (negative = inhibition of binding), % at 10 µM | 0.38% of 300,000 active | Q9XUB2 | MEX-5/FITC-TCR2 RNA binding, fluorescence polarization; hits give low values;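 active means inhibition past about -25% in most replicates, and total fluorescence under double the plate's negative control median, limit read from the data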
EBV gp42 inh = inhibitors of Epstein-Barr virus glycoprotein 42; Q1HVG2; Fluorescence polarization binding assay, mP read-out; inhibition, % (tested at 21.74 µM); 0.42% of 220,000 active; in the data active means inhibition above about 50%
GLD-1 RNA inh = GLD-1-TGE RNA interaction inhibition (C. elegans). Q17339. 0.44% of 320,000 active. AID 2280. purified GLD-1 + fluorescein TGE RNA, fluorescence polarization. inhibition, % at 5.96 µM;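 active means percent inhibition above a per-plate cutoff, the plate mean of test compounds plus 3 SD, cut at about 30% in these data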
Each line names hits and unclear results; the compound was inactive in the other large screens. The list is not random: actives were taken first. Their share in the collection is about 1.5%.

C/C(=C\c1ccccc1F)C1Nc2cccc3cccc(c23)N1	BCLXL inh 30.8 (no result: MEX-5 binding, EBV gp42 inh)
COc1ccccc1-c1cc(NC=O)c2ncc(-c3cccc(C(F)(F)F)c3)n2c1	none (no result: BCLXL inh, MCL1 BIM primary, MEX-5 binding, EBV gp42 inh, GLD-1 RNA inh)
O=C(Nc1nc(-c2ccco2)c(-c2ccco2)s1)c1c(F)cccc1Cl	none (no result: MEX-5 binding, EBV gp42 inh)
COC(=O)C1C(O)C(C)C(O)C(C)(O)/C=C\C=C(/C)C(=O)Nc2c(C)c(OC(C)=O)c3c(c2O)C(=O)C(C)=C2OCOC(=C23)/C(C)=C/C(C)(O)C(O)C(C)C1O (configuration not stated)	BCLXL inh 49.9
Cn1c(=O)c2cc(NC(=O)CCc3cccnc3)ccc2n1Cc1ccc(F)cc1	none (no result: BCLXL inh, MCL1 BIM primary, MEX-5 binding, EBV gp42 inh, GLD-1 RNA inh)
O=C(/C=C/c1ccc(O)c(O)c1)c1ccccc1O	MEX-5 binding -38.0
O=C(NC(c1ccc(F)cc1)c1ccc2ccccc2n1)C1CCN(Cc2ccc3ccccc3n2)CC1 (configuration not stated)	none (no result: BCLXL inh, MCL1 BIM primary, MEX-5 binding, EBV gp42 inh, GLD-1 RNA inh)
CCCCOC(=O)CSc1nc(N)c(C#N)c(-c2ccc(OCC)cc2)c1C#N	none
Cc1ccc(S(=O)(=O)/C(C#N)=C/c2c(N3CCN(C)CC3)nc3c(C)cccn3c2=O)cc1	BCLXL inh 40
Cc1ccc(C(=O)CSc2nc3c([nH]2)c(=O)n(C)c(=O)n3C)cc1	MEX-5 binding -29.8
CC(=O)N(C1=C(Cl)C(=O)c2ccccc2C1=O)C1CCCCC1	MEX-5 binding -48
CN1CCCc2cc(C=O)ccc21	BCLXL inh 31
CC(=O)C1(C)OC(N)=C(C#N)C(c2ccccc2)C1(C#N)C#N (configuration not stated)	BCLXL inh 42.9
O=C(Nc1ccc(S(=O)(=O)Nc2nccs2)cc1)c1ccc(N2C(=O)c3ccccc3C2=O)cc1	MEX-5 binding -29
O=C(c1ccc([N+](=O)[O-])cc1)n1nc(-c2ccccc2)nc1NCc1ccc(F)cc1	BCLXL inh 38
CCC(C)[C@@H](N)C(=O)N/N=C/c1cccc2nccnc12 (some centres not stated)	MEX-5 binding -40.7 (no result: E coli Lon inh)
COC(=O)c1scc2c(=O)cc(C(F)(F)F)[nH]c12	BCLXL inh 35.2
CC(=O)[C@@H]1[C@@H]2C(=O)N(c3ccc(F)c(Cl)c3)C(=O)[C@@H]2C2c3ccccc3C=CN21 (some centres not stated)	BCLXL inh 36.0 (no result: E coli Lon inh)
Cc1c(NC(=O)CSc2nc(N)cc(N)n2)c(=O)n(-c2ccccc2)n1C	none (no result: MEX-5 binding, EBV gp42 inh)
COC(=O)/C(C#N)=C/c1c(N2CCN(c3cccc(Cl)c3)CC2)nc2c(C)cccn2c1=O	none (no result: EBV gp42 inh)
CCN(C(=O)c1c(C)cc(=O)oc1C)c1ccc2c(c1)OCO2	none
N=c1oc2c3c4c(cc2cc1C(=O)Nc1ccccc1)CCCN4CCC3	BCLXL inh 165.1, MCL1 BIM primary 191.5, MEX-5 binding inconclusive, GLD-1 RNA inh 87.7
O=C(COC(=O)c1cn(-c2ccccc2)nc1-c1ccc(F)cc1)Nc1ncc(Cl)cc1Cl	none
Cc1ccc(NC(=O)COc2ccc(Br)cc2CO)cc1S(=O)(=O)N1CCOCC1	none (no result: BCLXL inh, MCL1 BIM primary, MEX-5 binding, EBV gp42 inh)
CCn1c2ccccc2c2cc(NC(=O)c3ccc(=O)oc3)ccc21	EBV gp42 inh 127
C[n+]1cccc(C2C(C#N)=C(N)Oc3c2ccc2ccccc32)c1 (configuration not stated)	BCLXL inh 39
O=c1cc(O)c2ccc(O)cc2o1	none
Cc1cccnc1NC(=O)Nc1ccccc1	none
CSc1ccccc1-c1nnc(-c2ccc(Cl)cc2Cl)o1	none
FC(F)(F)c1ccccc1-n1c(-c2ccco2)n[nH]c1=S	none (no result: EBV gp42 inh)
Cn1c(SCC(=O)Nc2ccc3nc(SCC(=O)N4CCCC4)sc3c2)nnc1-c1ccc(N)cc1	EBV gp42 inh 88.2 (no result: BCLXL inh, MCL1 BIM primary, MEX-5 binding, GLD-1 RNA inh)
CN1CCN(c2nc(-c3ccccc3)nc(-c3ccccc3)c2C#N)CC1	MEX-5 binding -25.5
OC1CCCN(Cc2ccc3ccc4cccc5ccc2c3c45)C1 (configuration not stated)	none
N#CC1=C(N)C(C#N)(C#N)[C@H](c2ccncc2)[C@H]2CN(C(=O)OCc3ccccc3)CC=C12	none
Cc1cc(C)nc(NN2C(=O)C=CC2=O)n1	MEX-5 binding -28.7 (no result: EBV gp42 inh)
CN(C)S(=O)(=O)c1cccc(NC(=S)N/N=C/c2ccc(O)c(O)c2O)c1	MEX-5 binding -48 (no result: BCLXL inh, MCL1 BIM primary, GLD-1 RNA inh)
Cc1c(NC(=O)Nc2cccc(F)c2)c(=O)n(-c2ccccc2)n1C	GLD-1 RNA inh 121 (no result: EBV gp42 inh)
COc1ccc(C(=O)NCc2nnc(SCC(=O)NC3CCCCC3)o2)cc1	none (no result: EBV gp42 inh)
COc1ccc(CN(CC(=O)NCc2ccccc2)C(=O)CCC(=O)Nc2nccs2)cc1	none (no result: EBV gp42 inh)
CCOC(=O)c1c(-c2ccccc2)csc1NC(=O)/C(C#N)=C/c1ccc(OC)c(OC)c1	MEX-5 binding -43
CN(C)CCN1CCN(C(c2cc3ccccc3o2)c2nnnn2C(C)(C)C)CC1 (configuration not stated)	none (no result: BCLXL inh, MCL1 BIM primary, MEX-5 binding, EBV gp42 inh, GLD-1 RNA inh)
CCOC(=O)C1CCCN(c2nc3ccccc3nc2C(C#N)C(=O)NCc2ccccc2)C1 (configuration not stated)	EBV gp42 inh 54
Cc1nc(S/C(=C\c2ccc(-c3ccc(C(=O)O)c(Cl)c3)o2)C(=O)O)n[nH]1	MEX-5 binding -91 (no result: BCLXL inh, MCL1 BIM primary, GLD-1 RNA inh)
O=C(c1ccccc1)c1ccc2c(c1)OCCCO2	EBV gp42 inh 68
O=[N+]([O-])c1ccc(/C=N/n2c(CO)nc3ccccc32)s1	MEX-5 binding -34.8, EBV gp42 inh 53.1
COC(=O)CCC(=O)OC1(C)C(=O)C2=CN(CC3CC3)C(c3ccc(OC)cc3)=CC2=C(Br)C1=O (configuration not stated)	BCLXL inh 33
CCN(CC)c1ccc(/C=c2/sc3nnc(-c4ccccc4C)n3c2=O)cc1	MEX-5 binding -63, EBV gp42 inh 172
COc1ccc(/C=C(\C#N)C(=O)NCCc2ccccc2)cc1OCc1ccccc1	none
CCOc1ccc(NC(=O)CN(C)C(=O)CC2OC(=O)c3ccccc32)cc1OCC (configuration not stated)	none (no result: EBV gp42 inh)
CC[n+]1ccccc1/C=C/c1ccc(N(C)C)cc1	none (no result: BCLXL inh, MCL1 BIM primary, GLD-1 RNA inh)
Cc1cc(C)nc(NN2C(=O)/C(=C/c3ccccc3)SC2=S)n1	none
COc1ccc(NC(=O)CSc2nnnn2C2CC3C=CC2C3)cc1 (configuration not stated)	none (no result: EBV gp42 inh)
CSc1nc(N)c2cn[nH]c2n1	none (no result: BCLXL inh, MCL1 BIM primary, MEX-5 binding, EBV gp42 inh, GLD-1 RNA inh)
Cc1c(C)n(CCC#N)c2ccccc12	none
Cc1cccc(C)c1OCc1cc(C(=O)N2CCC(C3CCCCC3)C2)no1 (configuration not stated)	none (no result: EBV gp42 inh)
